In PubChem BioAssay AID1159580 (chemical genetic matrix, 2015):
Several values for one entry are separate records, joined by “and”; a condition that tells them apart may be missing. Identical values can stand only once. Out of some 5,500 compounds screened, about 2,000 (36%) were called active. Inconclusive results (about 18%) are left out. No stated cut-off is given here; in the data, active means normalized growth mostly below about 0.91 (no sharp cut-off); inconclusive means no clear call, values can overlap the other calls; inactive means mostly above about 0.92. This is one part of the list.

Test: chemical genetic growth profiling, strain panel (AID 1159580);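 further: tested at 20 µM; growth read once vehicle control cultures reached saturation at 30 °C; 1 = growth at the plate median or of vehicle wells; lower values mean less growth of the strain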
Conditions: growth OD

Measured: normalized growth

CC(=O)OC/C=C(C)/C=C/C=C(C)/C=C/C1=C(C)CCCC1(C)C
inactive: S. cerevisiae deletion strains, locus YAL013W, strain DEP1, active compounds read low 1.02 | S. cerevisiae deletion strains, locus YBR021W, strain FUR4, active compounds read low 1.03 | S. cerevisiae deletion strains, locus YBR229C, strain ROT2, active compounds read low 1.02 | S. cerevisiae deletion strains, locus YCL029C, strain bik1, active compounds read low 1 | S. cerevisiae deletion strains, locus YDL035C, strain GPR1, active compounds read low 1.01 | S. cerevisiae deletion strains, locus YDL074C, strain BRE1, active compounds read low 1.03 | S. cerevisiae deletion strains, locus YDL101C, strain DUN1, active compounds read low 1.03 | S. cerevisiae deletion strains, locus YDL134C, strain PPH21, active compounds read low 1 | S. cerevisiae deletion strains, locus YDL185W, strain tfp1, active compounds read low 0.992 | S. cerevisiae deletion strains, locus YDL192W, strain arf1, active compounds read low 0.994 | S. cerevisiae deletion strains, locus YDR101C, strain arx1, active compounds read low 0.988 | S. cerevisiae deletion strains, locus YDR150W, strain NUM1, active compounds read low 1.01 | S. cerevisiae deletion strains, locus YDR162C, strain NBP2, active compounds read low 1.01 | S. cerevisiae deletion strains, locus YDR318W, strain mcm21, active compounds read low 1 | S. cerevisiae deletion strains, locus YDR388W, active compounds read low 0.994 | S. cerevisiae deletion strains, locus YDR502C, strain sam2, active compounds read low 0.996 | S. cerevisiae deletion strains, locus YEL061C, strain CIN8, active compounds read low 1.02 | S. cerevisiae deletion strains, locus YER110C, active compounds read low 0.992 | S. cerevisiae deletion strains, locus YER155C, strain BEM2, active compounds read low 1.02 | S. cerevisiae deletion strains, locus YER167W, strain BCK2, active compounds read low 1.02 | S. cerevisiae deletion strains, locus YGL078C, strain dbp3, active compounds read low 0.982 | S. cerevisiae deletion strains, locus YGL086W, strain mad1, active compounds read low 1 | S. cerevisiae deletion strains, locus YGL248W, strain PDE1, active compounds read low 1.03 | S. cerevisiae deletion strains, locus YGR078C, strain PAC10, active compounds read low 1.04 | S. cerevisiae deletion strains, locus YGR135W, strain pre9, active compounds read low 0.984 | S. cerevisiae deletion strains, locus YGR252W, strain gcn5, active compounds read low 0.982 | S. cerevisiae deletion strains, locus YHR030C, strain SLT2, active compounds read low 1.02 and 1.06 | S. cerevisiae deletion strains, locus YHR079C, strain IRE1 (second series), active compounds read low 1 | S. cerevisiae deletion strains, locus YHR079C, strain IRE1, active compounds read low 1.06 | S. cerevisiae deletion strains, locus YHR094C, strain hxt1, active compounds read low 0.991 | S. cerevisiae deletion strains, locus YHR129C, strain ARP1, active compounds read low 1.02 | S. cerevisiae deletion strains, locus YHR200W, strain rpn10, active compounds read low 0.999 | S. cerevisiae deletion strains, locus YIL066C, strain RNR3, active compounds read low 1.02 | S. cerevisiae deletion strains, locus YIL073C, strain SPO22, active compounds read low 1.02 | S. cerevisiae deletion strains, locus YIL125W, strain kgd1, active compounds read low 0.992 | S. cerevisiae deletion strains, locus YIR030C, strain dcg1, active compounds read low 0.994 | S. cerevisiae deletion strains, locus YJL095W, strain BCK1, active compounds read low 1.05 and 1.04 | S. cerevisiae deletion strains, locus YJL134W, strain LCB3, active compounds read low 1.02 | S. cerevisiae deletion strains, locus YJL168C, strain set2, active compounds read low 0.999 | S. cerevisiae deletion strains, locus YJL187C, strain SWE1 (second series), active compounds read low 1.02 | S. cerevisiae deletion strains, locus YJR043C, strain POL32, active compounds read low 1.02 | S. cerevisiae deletion strains, locus YJR066W, strain TOR1, active compounds read low 0.959 | S. cerevisiae deletion strains, locus YJR075W, strain HOC1, active compounds read low 1.03 | S. cerevisiae deletion strains, locus YKL009W, strain mrt4, active compounds read low 1.01 | S. cerevisiae deletion strains, locus YKL068W, active compounds read low 1 | S. cerevisiae deletion strains, locus YKL085W, strain MDH1 (second series), active compounds read low 0.993 | S. cerevisiae deletion strains, locus YKL085W, strain MDH1, active compounds read low 0.993 | S. cerevisiae deletion strains, locus YKL190W, strain CNB1, active compounds read low 1.01 | S. cerevisiae deletion strains, locus YKR001C, strain vps1, active compounds read low 0.999 | S. cerevisiae deletion strains, locus YLR039C, strain RIC1, active compounds read low 1.05 | S. cerevisiae deletion strains, locus YLR058C, strain SHM2, active compounds read low 1.01 | S. cerevisiae deletion strains, locus YLR102C, strain apc9, active compounds read low 1 | S. cerevisiae deletion strains, locus YLR113W, strain HOG1, active compounds read low 0.981 | S. cerevisiae deletion strains, locus YLR262C, strain YPT6, active compounds read low 1.03 | S. cerevisiae deletion strains, locus YLR268W, strain sec22, active compounds read low 1.01 | S. cerevisiae deletion strains, locus YLR330W, strain CHS5, active compounds read low 1.02 | S. cerevisiae deletion strains, locus YLR342W, strain FKS1 (second series), active compounds read low 0.986 | S. cerevisiae deletion strains, locus YLR371W, strain rom2, active compounds read low 1 | S. cerevisiae deletion strains, locus YLR418C, strain cdc73, active compounds read low 0.986 | S. cerevisiae deletion strains, locus YML016C, strain PPZ1, active compounds read low 1.01 | S. cerevisiae deletion strains, locus YML032C, strain rad52, active compounds read low 0.998 | S. cerevisiae deletion strains, locus YML124C, strain tub3, active compounds read low 0.999 | S. cerevisiae deletion strains, locus YMR078C, strain ctf18, active compounds read low 1.01 | S. cerevisiae deletion strains, locus YMR223W, strain ubp8, active compounds read low 1.01 | S. cerevisiae deletion strains, locus YMR307W, strain GAS1, active compounds read low 0.898 | S. cerevisiae deletion strains, locus YNL067W, strain RPL9B, active compounds read low 1.03 | S. cerevisiae deletion strains, locus YNL183C, strain NPR1, active compounds read low 0.953 | S. cerevisiae deletion strains, locus YNL233W, strain BNI4, active compounds read low 1.05 | S. cerevisiae deletion strains, locus YNL250W, strain rad50, active compounds read low 0.989 | S. cerevisiae deletion strains, locus YNL271C, strain bni1, active compounds read low 0.988 | S. cerevisiae deletion strains, locus YNL298W, strain CLA4, active compounds read low 0.981 | S. cerevisiae deletion strains, locus YNL307C, strain MCK1, active compounds read low 1 | S. cerevisiae deletion strains, locus YNL322C, strain KRE1, active compounds read low 1.02 | S. cerevisiae deletion strains, locus YNR052C, strain pop2, active compounds read low 0.996 | S. cerevisiae deletion strains, locus YOL006C, strain TOP1, active compounds read low 1.06 | S. cerevisiae deletion strains, locus YOL012C, strain htz1 1.19 | S. cerevisiae deletion strains, locus YOL147C, strain pex11, active compounds read low 0.997 | S. cerevisiae deletion strains, locus YOR061W, strain CKA2, active compounds read low 1.01 | S. cerevisiae deletion strains, locus YOR069W, strain VPS5, active compounds read low 1.02 | S. cerevisiae deletion strains, locus YOR136W, strain idh2, active compounds read low 1 | S. cerevisiae deletion strains, locus YOR144C, strain elg1, active compounds read low 0.998 | S. cerevisiae deletion strains, locus YOR184W, strain ser1, active compounds read low 0.998 | S. cerevisiae deletion strains, locus YOR231W, strain MKK1, active compounds read low 1.04 | S. cerevisiae deletion strains, locus YOR316C, strain cot1, active compounds read low 0.999 | S. cerevisiae deletion strains, locus YPL241C, strain CIN2, active compounds read low 1.01 | S. cerevisiae deletion strains, locus YPL256C, strain CLN2, active compounds read low 1.08 | S. cerevisiae deletion strains, locus YPR119W, strain clb2, active compounds read low 1 | S. cerevisiae deletion strains, locus YPR141C, strain kar3, active compounds read low 0.992 | S. cerevisiae deletion strains, locus YPR163C, strain tif3, active compounds read low 0.994 | S. cerevisiae deletion strains, locus YPR167C, strain met16, active compounds read low 1 | S. cerevisiae deletion strains, strain wtn01, active compounds read low 0.995 | S. cerevisiae strains, strain wild type, active compounds read low 1.02
